Screening data (PubChem BioAssay)
Rows were chosen to be rich in hits. Some 3.3% of all compounds tested hit in one or more screens of this group.
FLuc inh – qHTS Assay for Inhibitors of Firefly Luciferase; purified firefly luciferase, luminescence, 8 min; Luciferin 4-monooxygenase (Photinus pyralis), P08659; 72,000 compounds, 2.2% hits; Potency, µM (titrated, usually from 57.1 µM), most hits filed as inhibitors; AID 411, 2009; note: nearly all actives have a fitted effect of over 40% in size
Target sequence (P08659 whole entry, looked up): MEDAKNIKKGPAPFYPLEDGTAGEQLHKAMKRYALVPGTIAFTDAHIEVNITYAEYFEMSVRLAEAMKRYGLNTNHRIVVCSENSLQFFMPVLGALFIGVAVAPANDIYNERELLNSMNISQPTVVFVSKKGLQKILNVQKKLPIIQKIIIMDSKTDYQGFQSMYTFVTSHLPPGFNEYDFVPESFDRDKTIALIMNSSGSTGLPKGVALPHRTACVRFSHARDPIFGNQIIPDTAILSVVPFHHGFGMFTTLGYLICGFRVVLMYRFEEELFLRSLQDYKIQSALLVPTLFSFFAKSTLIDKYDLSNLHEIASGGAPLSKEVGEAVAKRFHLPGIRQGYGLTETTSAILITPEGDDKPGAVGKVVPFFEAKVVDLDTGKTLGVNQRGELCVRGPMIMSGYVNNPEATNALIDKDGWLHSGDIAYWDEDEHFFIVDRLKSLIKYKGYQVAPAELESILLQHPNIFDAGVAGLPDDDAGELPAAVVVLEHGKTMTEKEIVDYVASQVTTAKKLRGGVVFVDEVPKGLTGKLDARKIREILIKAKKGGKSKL
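Compounds were tested as concentration series (qHTS) against purified P. pyralis luciferase with luciferin and 10 uM ATP in 50 mM imidazole pH 7.2, 50 mM KCl, 7 mM MgCl2, 0.01% Tween 20, 0.05% BSA. Luminescence was read after 8 min at ambient temperature.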
UbGFP stabilizer – Ubiquitin-GFP Assay; Ubiquitin-GFP reporter cells, proteasome inhibition, GFP fluorescence; response scale: untreated = 0%, 10 µM MG-132 = 100%; Potency, µM (highest dose often 45.9 µM), actives largely listed as activators; 67,000 tested, under 10 active; AID 526, 2006; active = well fitted activation curve with a large enough effect, not every such curve was filed as active; inconclusive = small, poorly fitted or top-dose-only effect, or another doubt; inactive = no such curve, though single readings can be large or run the other way
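Proteasome blockade was scored as a rise in GFP-expressing U2OS cells carrying a ubiquitin(G76V)-GFP construct, imaged after 4 hr compound treatment at 37 °C across a 46 uM–2.9 nM series.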
GFP derepression – qHTS Assay for Epigenetic Modulators | mouse C127i GFP locus derepression, cytometry, 30 h | Potency, µM (doses to about 46.1 µM) | 68,000 compounds, 0.09% hits | AID 597, 2007
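Murine C127i mammary cells carrying a silenced, stably integrated CMV-driven GFP reporter were treated with compound for 30 hours at 37 C. After PBS washes, GFP-positive cells were counted by laser-scanning microplate cytometry.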
HBB splice mod – qHTS Assay for Modulators of Hemoglobin Beta Chain Splicing; HBB splicing reporter cell assay, activation; EGFP reporter with mutant IVS2-654 intron; response scale: normalised to 500 nM splice-correcting PNA; Potency, µM (titrated, usually from 46.1 µM), most hits filed as activators; 65,000 compounds, 0.06% hits; AID 925, 2007
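HeLa cells stably expressing EGFP interrupted by mutant beta-globin intron 2 (IVS2-654), 500/well in 2% FCS. Treated with compound for 2 days at 37C. Splicing correction scored as total well GFP intensity (488 nm excitation, 500-520 nm emission); 500 nM antisense PNA served as control.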
GBA activity – Glucocerebrosidase | 48,000 compounds, 1.1% hits | purified enzyme, resorufin glucoside fluorescence (screen aimed at inhibitors), 20 min | Lysosomal acid glucosylceramidase (Homo sapiens), P04062 | Potency, µM; in the data active = potency below about 15 µM; inconclusive = mostly about 16 µM to 33 µM;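 note: the screen sought inhibitors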
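Normal human glucocerebrosidase (0.2 nM final) was assayed with resorufin β-D-glucopyranoside (30 uM final) in 50mM citric acid/KH2PO4, 10mM sodium taurocholate, 0.01% tween-20, pH 5.9. Compounds were titrated; fluorescence (Ex 548, Em 600) read after 20 min at RT.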
Bst PK mod – Pyruvate Kinase; AID 361, 2006; 51,000 compounds, 1.2% hits; purified pyruvate kinase, luminescence ATP production; ribose 5-phosphate activator present at AC10; Potency, µM; in the data active = potency below about 11 µM; inconclusive = mostly about 12 µM to 25 µM;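 the screen sought inhibitors and activators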
Numbers stand for hits; [ ] = another dose, or the depositor's remark. Unless noted, calls come from the whole dose curve; as a rule, active = well fitted curve in the direction sought with a large enough effect; inconclusive = small, poorly fitted or top-dose-only effect, or another doubt; inactive = no such curve, though single readings can be large; an effect the other way counts as inactive or inconclusive.

What do the screens show for `COCC(=O)Nc1ccc(N(C)C)cc1`?
FLuc inh: inactive; UbGFP stabilizer: inactive; GFP derepression: inactive; HBB splice mod: inactive; GBA activity: inactive; Bst PK mod: inactive

What do the screens show for `CCN(CCCNC(=O)C1CCC(=O)N1C1CCCC1)c1cccc(C)c1` (stereo not given)?
FLuc inh: inactive; UbGFP stabilizer: inactive; GFP derepression: inactive; HBB splice mod: inactive; GBA activity: inactive; Bst PK mod: inactive

Results for CCCCn1c(=N)n(CC(=O)C(C)(C)C)c2ccccc21 ?
FLuc inh: inactive; UbGFP stabilizer: inactive; GFP derepression: inactive; HBB splice mod: inactive; GBA activity: inactive; Bst PK mod: inactive

How did CN(C)c1ccc(N=Nc2cccc3ccoc23)cc1 do in these assays?
FLuc inh: 3.98µM; UbGFP stabilizer: inactive[9.17 µM]; GFP derepression: inactive[9.22 µM]; HBB splice mod: inactive[9.22 µM]

Results for O=C1CC2(CCCC2)CC(=O)N1CCCCNC[C@H]1COc2ccccc2O1 ?
FLuc inh: inactive; UbGFP stabilizer: inactive; GFP derepression: inactive

Results for CCOc1cc(C2C(C(=O)OC(C)C)=C(C)N=C3SCCC(=O)N32)ccc1OC(C)=O (stereo not given) ?
FLuc inh: inactive; UbGFP stabilizer: inactive; GFP derepression: inactive; GBA activity: 14.5; Bst PK mod: inactive

Results for CCCCOc1ccc(OCCCN2CCOCC2)cc1 ?
FLuc inh: inactive; UbGFP stabilizer: inactive; GFP derepression: inactive; HBB splice mod: inactive; Bst PK mod: inactive

What do the screens show for `CCC(=O)Nc1cc2nn(-c3ccc(OC)cc3)nc2cc1C`?
FLuc inh: 1.3µM; UbGFP stabilizer: inactive; GFP derepression: inactive; GBA activity: inactive; Bst PK mod: 3.4

How did CCC(=O)Nc1nc2cc(OC)ccc2s1 do in these assays?
FLuc inh: inconclusive; UbGFP stabilizer: inactive; GFP derepression: inactive; HBB splice mod: inactive; GBA activity: inactive

What do the screens show for `Nc1nc(N2CCCCC2)nc2ccccc12`?
FLuc inh: inactive; UbGFP stabilizer: inactive; GFP derepression: inactive; HBB splice mod: inactive; Bst PK mod: 8.46

How did CCN(CCCNC(=O)C1CCC(=O)N1Cc1ccc(F)cc1)c1cccc(C)c1 (stereo not given) do in these assays?
FLuc inh: inactive; UbGFP stabilizer: inactive; GFP derepression: inactive; HBB splice mod: inactive; GBA activity: 14.9; Bst PK mod: inactive

How did Nc1c[n+](N2CCOCC2)no1 do in these assays?
FLuc inh: inactive; UbGFP stabilizer: inactive; GFP derepression: inactive

Results for COC(=O)NC(CC(C)=O)c1ccc(Cl)cc1 (stereo not given) ?
HBB splice mod: inactive[9.22 µM]

How did O=C(O)[C@@H]1CCCN[C@H]1C(=O)O do in these assays?
FLuc inh: inactive; UbGFP stabilizer: inactive; GFP derepression: inactive; HBB splice mod: inactive

What do the screens show for `CN(C)c1ccc(NC(=O)CN2CCN(S(=O)(=O)c3cc(Cl)ccc3Cl)CC2)cc1`?
FLuc inh: inactive; UbGFP stabilizer: inactive; GFP derepression: inactive; HBB splice mod: inactive; GBA activity: inconclusive; Bst PK mod: 9.45

What do the screens show for `O=c1c2ccccc2sn1-c1cc(S(=O)(=O)N2CCOCC2)ccc1N1CCOCC1`?
FLuc inh: 13µM; UbGFP stabilizer: inactive; GFP derepression: inactive; HBB splice mod: inactive; GBA activity: inconclusive; Bst PK mod: inactive

What do the screens show for `COc1ccc(NC(=O)c2ccco2)cc1NC(=O)c1cccc(OC(C)C)c1`?
FLuc inh: inactive; UbGFP stabilizer: inactive; GFP derepression: inactive; GBA activity: 9.83; Bst PK mod: inactive

How did CCN1/C(=C/C(=O)c2ccco2)Sc2ccccc21 do in these assays?
FLuc inh: 25.1µM; UbGFP stabilizer: inactive; GFP derepression: inactive; HBB splice mod: inactive; GBA activity: inactive; Bst PK mod: inactive

What do the screens show for `O=C(c1cc2ccccc2oc1=O)N1CCN(c2ccc(N3CCOCC3)nn2)CC1`?
FLuc inh: 15.8µM; UbGFP stabilizer: inactive; GFP derepression: inactive; HBB splice mod: inactive

How did O=C(c1cccc(F)c1)N1CCc2ccccc21 do in these assays?
FLuc inh: inactive; UbGFP stabilizer: inactive[9.17 µM]; GFP derepression: inactive; HBB splice mod: inactive[0.0738 µM]

What do the screens show for `CCCc1ccc(-c2ccc(F)c(N)c2)nc1`?
FLuc inh: 2µM; UbGFP stabilizer: inactive; GFP derepression: inactive; HBB splice mod: inactive[9.22 µM]

Results for COc1cccc(Cn2c(C3CC3)nc3ccc(NC(=O)c4ccco4)cc3c2=O)c1 ?
FLuc inh: inactive; UbGFP stabilizer: inactive; GFP derepression: inactive; HBB splice mod: inactive

How did CN1CCc2c(sc3c2C(=O)NC(c2cccc(OC(=O)c4cccs4)c2)N3)C1 (stereo not given) do in these assays?
FLuc inh: inactive; UbGFP stabilizer: inactive; HBB splice mod: inactive

Results for CCn1c(SCC(=O)Nc2ccccc2N2CCOCC2)nnc1-c1ccccc1 ?
FLuc inh: inactive; UbGFP stabilizer: inactive; GFP derepression: inactive; HBB splice mod: inactive; GBA activity: inactive; Bst PK mod: inactive

How did COc1ccc(-c2nnc(SCc3nnc(-c4ccc(Cl)cc4)o3)n2-c2ccccc2)cc1 do in these assays?
FLuc inh: inactive; UbGFP stabilizer: inactive; GFP derepression: inactive; HBB splice mod: inactive

What do the screens show for `Cc1[nH]c2ccc(F)cc2c(=O)c1SC(F)(F)C(F)F`?
FLuc inh: inactive; UbGFP stabilizer: inactive; GFP derepression: inactive; HBB splice mod: inactive; GBA activity: 9.46; Bst PK mod: inactive

Results for O=C(Cc1cc(=O)[nH]c(=O)[nH]1)NCCN1CCOCC1 ?
FLuc inh: 7.9µM; UbGFP stabilizer: inactive; HBB splice mod: inactive

How did O=C(NC1=NCCS1)c1ccc(-c2ccc(Cl)cc2)o1 do in these assays?
FLuc inh: 7.94µM; UbGFP stabilizer: inactive; GFP derepression: inactive; HBB splice mod: inactive; GBA activity: inconclusive; Bst PK mod: 5.38

How did Cc1ccc(O)c(C(=O)CC(=O)c2cccc(F)c2)c1 do in these assays?
FLuc inh: inactive; UbGFP stabilizer: inactive[9.17 µM]; GFP derepression: inactive; HBB splice mod: inactive[0.0738 µM]

What do the screens show for `Brc1ccc(-c2cnnc(N3CCCC3)n2)cc1`?
FLuc inh: inactive; GFP derepression: inactive; Bst PK mod: 2.4

Results for C=C(CO)[C@H]1Cc2c(ccc3c(=O)c4c(oc23)COc2cc(OC)c(OC)cc2-4)O1 ?
FLuc inh: inactive[11.4 µM]; UbGFP stabilizer: inactive; GFP derepression: inactive[9.22 µM]

What do the screens show for `CCOC(=O)c1sc(NC(=O)c2c(C)nn(Cc3ccccc3)c2C)cc1C`?
FLuc inh: 5.01µM; UbGFP stabilizer: inactive; GFP derepression: inactive; HBB splice mod: inactive; GBA activity: inactive

Results for Fc1cc2nc(-c3ccncc3)[nH]c2cc1F ?
FLuc inh: inactive; UbGFP stabilizer: inactive; GFP derepression: inactive; HBB splice mod: inactive; GBA activity: 13.5; Bst PK mod: inactive
